For 1 sequence, binding signal results are on record in publication PMC7862700, “An all-to-all approach to the identification of sequence-specific readers for epigenetic DNA modifications on cytosine”.

Common to all, as to test: DAPPL (digital affinity profiling via proximity ligation, sequencing); 10 mM Tris-HCl pH 7.5, 50 mM NaCl, 1 mM DTT, 4% glycerol, room temperature, 30 min; GST-TFs on glutathione beads, 16-mer random dsDNA library, 0.1% formaldehyde crosslink after washing; high values mean tight binding
One test addresses T1, FEV (Homo sapiens, UniProt Q99581 1-238).
T1 sequence: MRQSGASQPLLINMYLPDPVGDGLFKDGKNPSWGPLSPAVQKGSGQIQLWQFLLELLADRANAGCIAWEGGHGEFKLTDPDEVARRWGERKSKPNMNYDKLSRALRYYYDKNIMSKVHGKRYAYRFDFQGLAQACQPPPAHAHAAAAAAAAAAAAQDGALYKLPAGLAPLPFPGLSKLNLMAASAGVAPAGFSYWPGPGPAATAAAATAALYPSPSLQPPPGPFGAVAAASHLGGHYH
The following applies: protein: recombinant; tags: N-terminal GST; dsDNA, one strand shown. The gist of the method:
(§1)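 In yeast, human transcription factors were expressed with a GST fusion, then pulled down on glutathione beads and given DNA barcodes. Pooled with a tag-only sample, they were exposed to 200 nmole of a 16-mer random double-stranded DNA library (Tris/NaCl/DTT/glycerol buffer, room temperature, 30 min), washed, crosslinked with 0.1% formaldehyde, proximity-ligated using BsaI/T4 ligase for 1 h at 37 °C, PCR-amplified and read on an Illumina NextSeq500. Each hexamer's frequency of reads for a factor, divided by the matching frequency for the tag-only sample, gives the binding signal.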

The next test addresses ETV5 (Homo sapiens, UniProt P41161 1-510). The following applies: protein: recombinant; tags: N-terminal GST; dsDNA, one strand shown. In outline: as §1
In another test the target is HSF1 (Homo sapiens, UniProt Q00613 1-529). To be noted: protein: recombinant; tags: N-terminal GST; chain copies: 3; dsDNA, one strand shown. In outline:
as §1

A further test addresses T2, SPIC (Homo sapiens, UniProt Q8N5J4 1-248).
T2 sequence: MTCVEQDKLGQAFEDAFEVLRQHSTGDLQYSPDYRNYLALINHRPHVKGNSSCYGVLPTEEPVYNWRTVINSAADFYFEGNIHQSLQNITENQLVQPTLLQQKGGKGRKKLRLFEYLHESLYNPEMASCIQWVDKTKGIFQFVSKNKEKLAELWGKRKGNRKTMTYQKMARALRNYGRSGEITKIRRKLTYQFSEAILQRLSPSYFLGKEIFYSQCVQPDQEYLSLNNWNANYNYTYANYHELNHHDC
The following applies: protein: recombinant; tags: N-terminal GST; dsDNA, one strand shown. In outline:
as §1

The target of another test is ELF4 (Homo sapiens, UniProt Q99607 1-663). To be noted: protein: recombinant; tags: N-terminal GST; dsDNA, one strand shown. The gist of the method:
as §1

A further test has as its target T3, ELK4 (Homo sapiens, UniProt P28324-2 1-405).
T3 sequence: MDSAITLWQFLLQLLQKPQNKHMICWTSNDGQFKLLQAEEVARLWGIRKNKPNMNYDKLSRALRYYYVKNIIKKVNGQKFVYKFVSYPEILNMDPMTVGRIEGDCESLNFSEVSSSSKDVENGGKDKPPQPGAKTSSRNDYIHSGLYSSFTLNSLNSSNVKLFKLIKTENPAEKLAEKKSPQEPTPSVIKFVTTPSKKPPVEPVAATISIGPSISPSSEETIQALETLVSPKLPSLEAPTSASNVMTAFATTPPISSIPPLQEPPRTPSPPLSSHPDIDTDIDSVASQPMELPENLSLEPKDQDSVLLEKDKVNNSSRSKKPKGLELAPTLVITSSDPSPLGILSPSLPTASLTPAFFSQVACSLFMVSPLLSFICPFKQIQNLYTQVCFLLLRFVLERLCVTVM
To be noted: protein: recombinant; tags: N-terminal GST; dsDNA, one strand shown. In outline: as §1

The next test addresses T4, ETV2 (Homo sapiens, UniProt O00321 1-342).
T4 sequence: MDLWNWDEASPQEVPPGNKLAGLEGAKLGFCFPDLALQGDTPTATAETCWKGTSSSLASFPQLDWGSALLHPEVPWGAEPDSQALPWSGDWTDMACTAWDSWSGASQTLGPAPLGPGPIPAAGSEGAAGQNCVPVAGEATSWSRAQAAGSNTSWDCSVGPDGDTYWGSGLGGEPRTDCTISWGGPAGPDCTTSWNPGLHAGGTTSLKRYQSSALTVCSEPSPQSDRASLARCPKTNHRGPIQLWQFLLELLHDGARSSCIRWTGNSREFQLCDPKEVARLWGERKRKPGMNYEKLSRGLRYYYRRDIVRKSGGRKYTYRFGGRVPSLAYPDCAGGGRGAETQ
To be noted: protein: recombinant; tags: N-terminal GST; dsDNA, one strand shown. In outline: as §1

The next test has as its target T5, ELF3 (Homo sapiens, UniProt P78545 1-371).
T5 sequence: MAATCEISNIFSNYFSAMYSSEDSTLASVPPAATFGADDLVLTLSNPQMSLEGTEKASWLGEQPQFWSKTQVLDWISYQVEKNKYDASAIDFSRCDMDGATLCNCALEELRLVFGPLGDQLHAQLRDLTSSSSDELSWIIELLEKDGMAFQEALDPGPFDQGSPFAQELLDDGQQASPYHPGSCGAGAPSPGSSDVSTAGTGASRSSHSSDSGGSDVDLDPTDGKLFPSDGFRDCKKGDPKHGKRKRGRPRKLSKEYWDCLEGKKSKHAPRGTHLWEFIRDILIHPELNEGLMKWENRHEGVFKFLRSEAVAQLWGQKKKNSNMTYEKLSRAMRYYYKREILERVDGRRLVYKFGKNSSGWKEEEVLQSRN
To be noted: protein: recombinant; tags: N-terminal GST; dsDNA, one strand shown. In outline:
as §1

The next test has as its target CRX (Homo sapiens, UniProt O43186 1-299). To be noted: protein: recombinant; tags: N-terminal GST; dsDNA, one strand shown. The gist of the method: as §1
For the next test, the target named is ETV1 (Homo sapiens, UniProt P50549 1-477). To be noted: protein: recombinant; tags: N-terminal GST; dsDNA, one strand shown. In outline:
as §1

The target of another test is T6, ERF (Homo sapiens, UniProt P50548 1-548).
T6 sequence: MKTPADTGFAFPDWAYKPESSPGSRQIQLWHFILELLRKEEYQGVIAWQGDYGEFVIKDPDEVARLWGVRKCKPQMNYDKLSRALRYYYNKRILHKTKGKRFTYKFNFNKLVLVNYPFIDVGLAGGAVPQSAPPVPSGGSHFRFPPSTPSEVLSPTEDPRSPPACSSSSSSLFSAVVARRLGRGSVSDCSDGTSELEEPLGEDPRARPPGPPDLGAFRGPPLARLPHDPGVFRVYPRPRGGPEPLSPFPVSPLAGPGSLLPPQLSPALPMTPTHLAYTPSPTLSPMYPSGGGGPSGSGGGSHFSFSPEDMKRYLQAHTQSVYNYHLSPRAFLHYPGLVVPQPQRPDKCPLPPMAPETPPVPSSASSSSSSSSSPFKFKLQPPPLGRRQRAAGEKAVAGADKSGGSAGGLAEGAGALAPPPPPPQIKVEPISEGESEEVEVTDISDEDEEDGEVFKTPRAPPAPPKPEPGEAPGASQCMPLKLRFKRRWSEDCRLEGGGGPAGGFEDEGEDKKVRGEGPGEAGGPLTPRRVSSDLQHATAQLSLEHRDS
To be noted: protein: recombinant; tags: N-terminal GST; dsDNA, one strand shown. In outline: as §1

In a further test the target is T7, ETV3L (Homo sapiens, UniProt Q6ZN32 1-361).
T7 sequence: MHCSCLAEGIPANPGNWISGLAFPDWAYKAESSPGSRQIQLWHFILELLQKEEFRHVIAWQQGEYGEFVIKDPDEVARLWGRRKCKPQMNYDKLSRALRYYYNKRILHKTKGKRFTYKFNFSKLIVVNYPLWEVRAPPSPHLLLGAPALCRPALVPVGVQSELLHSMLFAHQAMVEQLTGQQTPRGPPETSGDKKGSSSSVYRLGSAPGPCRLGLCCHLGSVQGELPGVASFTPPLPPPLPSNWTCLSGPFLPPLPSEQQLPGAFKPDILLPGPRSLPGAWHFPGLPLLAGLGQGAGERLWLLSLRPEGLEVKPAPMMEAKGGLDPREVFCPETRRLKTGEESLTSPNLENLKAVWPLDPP
The following applies: protein: recombinant; tags: N-terminal GST; dsDNA, one strand shown. In outline: as §1

The next test concerns the target T8, ETS2 (Homo sapiens, UniProt P15036 1-469).
T8 sequence: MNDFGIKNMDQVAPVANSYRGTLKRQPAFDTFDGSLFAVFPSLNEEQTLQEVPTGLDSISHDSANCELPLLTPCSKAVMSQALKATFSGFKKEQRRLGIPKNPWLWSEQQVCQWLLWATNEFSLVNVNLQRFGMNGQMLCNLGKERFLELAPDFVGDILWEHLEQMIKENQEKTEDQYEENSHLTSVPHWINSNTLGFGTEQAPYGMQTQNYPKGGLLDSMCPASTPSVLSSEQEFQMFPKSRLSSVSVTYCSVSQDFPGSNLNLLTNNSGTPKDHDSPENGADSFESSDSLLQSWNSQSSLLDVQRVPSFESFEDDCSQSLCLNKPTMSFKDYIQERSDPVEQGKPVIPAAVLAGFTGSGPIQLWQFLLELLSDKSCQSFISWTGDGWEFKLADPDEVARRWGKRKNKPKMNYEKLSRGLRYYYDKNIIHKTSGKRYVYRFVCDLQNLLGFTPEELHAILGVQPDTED
To be noted: protein: recombinant; tags: N-terminal GST; dsDNA, one strand shown. The gist of the method: as §1

Another test concerns the target T9, SPDEF (Homo sapiens, UniProt O95238 1-335).
T9 sequence: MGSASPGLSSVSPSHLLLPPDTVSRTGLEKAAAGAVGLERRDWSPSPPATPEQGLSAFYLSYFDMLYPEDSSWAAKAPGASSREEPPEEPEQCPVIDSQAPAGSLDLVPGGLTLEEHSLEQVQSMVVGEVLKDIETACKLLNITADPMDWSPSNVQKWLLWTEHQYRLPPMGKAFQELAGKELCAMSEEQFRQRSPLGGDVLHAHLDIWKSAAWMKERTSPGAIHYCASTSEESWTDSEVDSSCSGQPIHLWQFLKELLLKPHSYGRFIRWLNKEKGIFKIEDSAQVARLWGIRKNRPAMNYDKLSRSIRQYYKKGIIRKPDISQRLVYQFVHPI
The following applies: protein: recombinant; tags: N-terminal GST; dsDNA, one strand shown. The gist of the method: as §1

For a further test, the target named is T10, ETV7 (Homo sapiens, UniProt Q9Y603 1-341).
T10 sequence: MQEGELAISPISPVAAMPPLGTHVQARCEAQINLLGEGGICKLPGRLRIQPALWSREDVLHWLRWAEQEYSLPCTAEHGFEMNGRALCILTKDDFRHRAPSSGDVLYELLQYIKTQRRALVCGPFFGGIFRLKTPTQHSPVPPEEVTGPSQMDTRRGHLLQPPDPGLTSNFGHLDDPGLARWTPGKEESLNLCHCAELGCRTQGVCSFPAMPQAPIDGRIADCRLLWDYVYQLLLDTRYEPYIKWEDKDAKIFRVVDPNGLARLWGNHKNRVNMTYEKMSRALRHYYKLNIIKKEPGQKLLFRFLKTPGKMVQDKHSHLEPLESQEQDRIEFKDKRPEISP
The following applies: protein: recombinant; tags: N-terminal GST; dsDNA, one strand shown. The gist of the method:
as §1

The target of the next test is T11, ELF5 (Homo sapiens, UniProt Q9UKW6-2 1-255).
T11 sequence: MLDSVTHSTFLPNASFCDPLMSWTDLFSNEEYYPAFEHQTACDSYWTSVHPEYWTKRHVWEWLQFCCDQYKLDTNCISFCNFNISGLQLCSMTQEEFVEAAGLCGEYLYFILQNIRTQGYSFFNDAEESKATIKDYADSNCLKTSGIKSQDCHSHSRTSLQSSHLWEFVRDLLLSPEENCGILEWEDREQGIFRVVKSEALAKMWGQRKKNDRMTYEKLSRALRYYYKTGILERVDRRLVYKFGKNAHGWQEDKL
The following applies: protein: recombinant; tags: N-terminal GST; dsDNA, one strand shown. In outline:
as §1

The next test has as its target T12, ETV3 (Homo sapiens, UniProt P41162-2 1-143).
T12 sequence: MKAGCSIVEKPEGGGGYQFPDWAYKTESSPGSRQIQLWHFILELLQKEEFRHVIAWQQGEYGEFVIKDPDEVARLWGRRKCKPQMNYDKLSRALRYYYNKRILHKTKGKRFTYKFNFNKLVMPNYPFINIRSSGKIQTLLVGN
The following applies: protein: recombinant; tags: N-terminal GST; dsDNA, one strand shown. The gist of the method:
as §1

The target of another test is ETV6 (Homo sapiens, UniProt P41212 1-452). The following applies: protein: recombinant; tags: N-terminal GST; dsDNA, one strand shown. The gist of the method:
as §1

Chain of CRX (O43186 whole entry): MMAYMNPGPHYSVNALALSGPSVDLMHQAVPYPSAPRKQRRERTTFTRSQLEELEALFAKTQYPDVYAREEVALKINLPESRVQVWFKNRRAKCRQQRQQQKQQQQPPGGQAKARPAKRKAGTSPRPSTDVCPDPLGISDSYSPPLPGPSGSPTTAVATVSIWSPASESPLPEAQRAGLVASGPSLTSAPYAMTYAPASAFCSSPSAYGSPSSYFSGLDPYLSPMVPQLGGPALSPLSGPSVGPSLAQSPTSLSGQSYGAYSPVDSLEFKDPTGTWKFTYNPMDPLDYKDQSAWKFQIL
Chain of ETV5 (P41161 whole entry): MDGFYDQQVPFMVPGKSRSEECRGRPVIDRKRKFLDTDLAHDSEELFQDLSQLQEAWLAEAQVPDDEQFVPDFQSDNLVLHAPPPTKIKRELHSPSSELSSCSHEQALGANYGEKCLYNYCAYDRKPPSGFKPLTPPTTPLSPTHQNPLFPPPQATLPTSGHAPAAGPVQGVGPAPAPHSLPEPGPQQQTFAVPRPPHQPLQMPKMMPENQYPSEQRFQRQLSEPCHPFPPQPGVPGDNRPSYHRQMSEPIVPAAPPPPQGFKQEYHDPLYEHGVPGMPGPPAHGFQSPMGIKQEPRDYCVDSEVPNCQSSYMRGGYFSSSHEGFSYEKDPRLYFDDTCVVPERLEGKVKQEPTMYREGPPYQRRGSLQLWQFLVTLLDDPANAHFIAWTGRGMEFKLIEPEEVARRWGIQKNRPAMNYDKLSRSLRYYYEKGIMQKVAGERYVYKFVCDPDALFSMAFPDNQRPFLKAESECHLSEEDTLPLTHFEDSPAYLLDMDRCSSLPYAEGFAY
Chain of ETV6 (P41212 whole entry): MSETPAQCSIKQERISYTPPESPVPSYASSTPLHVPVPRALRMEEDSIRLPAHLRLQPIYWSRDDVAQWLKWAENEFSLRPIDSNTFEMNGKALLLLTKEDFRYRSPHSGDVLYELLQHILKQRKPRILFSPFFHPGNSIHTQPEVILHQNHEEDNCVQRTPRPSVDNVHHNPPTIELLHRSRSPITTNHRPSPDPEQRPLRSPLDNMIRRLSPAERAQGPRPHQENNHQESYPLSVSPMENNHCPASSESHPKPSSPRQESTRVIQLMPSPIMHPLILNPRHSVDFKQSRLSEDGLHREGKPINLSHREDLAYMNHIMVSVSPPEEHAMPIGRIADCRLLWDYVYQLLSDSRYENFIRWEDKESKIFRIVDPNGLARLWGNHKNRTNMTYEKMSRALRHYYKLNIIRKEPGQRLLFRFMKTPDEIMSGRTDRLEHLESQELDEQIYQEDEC
Chain of ETV1 (P50549 whole entry): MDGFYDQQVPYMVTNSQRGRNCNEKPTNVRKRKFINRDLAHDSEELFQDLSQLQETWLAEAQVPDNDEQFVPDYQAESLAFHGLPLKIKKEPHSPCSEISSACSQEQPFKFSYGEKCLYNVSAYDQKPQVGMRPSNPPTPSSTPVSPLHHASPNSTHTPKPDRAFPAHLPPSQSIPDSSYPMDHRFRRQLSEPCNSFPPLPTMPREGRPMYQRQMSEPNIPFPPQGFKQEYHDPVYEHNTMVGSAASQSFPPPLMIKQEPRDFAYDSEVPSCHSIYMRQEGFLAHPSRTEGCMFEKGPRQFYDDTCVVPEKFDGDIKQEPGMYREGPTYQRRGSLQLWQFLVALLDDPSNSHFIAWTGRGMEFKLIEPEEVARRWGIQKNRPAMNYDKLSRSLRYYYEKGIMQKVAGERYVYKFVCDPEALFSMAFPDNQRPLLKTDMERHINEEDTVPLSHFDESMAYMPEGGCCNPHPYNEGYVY
Chain of HSF1 (Q00613 whole entry): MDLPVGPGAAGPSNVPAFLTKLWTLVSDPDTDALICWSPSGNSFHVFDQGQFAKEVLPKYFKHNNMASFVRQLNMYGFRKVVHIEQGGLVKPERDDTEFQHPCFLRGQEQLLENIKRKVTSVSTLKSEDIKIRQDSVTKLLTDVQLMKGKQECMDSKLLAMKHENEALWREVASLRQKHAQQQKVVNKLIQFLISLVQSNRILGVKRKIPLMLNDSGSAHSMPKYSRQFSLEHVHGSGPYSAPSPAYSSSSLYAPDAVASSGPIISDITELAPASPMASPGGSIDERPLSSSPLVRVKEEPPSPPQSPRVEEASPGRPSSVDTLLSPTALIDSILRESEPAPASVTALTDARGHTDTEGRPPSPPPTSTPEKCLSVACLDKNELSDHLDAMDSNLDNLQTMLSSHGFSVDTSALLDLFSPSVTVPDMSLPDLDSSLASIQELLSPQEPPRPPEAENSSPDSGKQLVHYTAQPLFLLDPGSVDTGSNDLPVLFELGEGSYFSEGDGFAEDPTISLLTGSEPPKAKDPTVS
Chain of ELF4 (Q99607 whole entry): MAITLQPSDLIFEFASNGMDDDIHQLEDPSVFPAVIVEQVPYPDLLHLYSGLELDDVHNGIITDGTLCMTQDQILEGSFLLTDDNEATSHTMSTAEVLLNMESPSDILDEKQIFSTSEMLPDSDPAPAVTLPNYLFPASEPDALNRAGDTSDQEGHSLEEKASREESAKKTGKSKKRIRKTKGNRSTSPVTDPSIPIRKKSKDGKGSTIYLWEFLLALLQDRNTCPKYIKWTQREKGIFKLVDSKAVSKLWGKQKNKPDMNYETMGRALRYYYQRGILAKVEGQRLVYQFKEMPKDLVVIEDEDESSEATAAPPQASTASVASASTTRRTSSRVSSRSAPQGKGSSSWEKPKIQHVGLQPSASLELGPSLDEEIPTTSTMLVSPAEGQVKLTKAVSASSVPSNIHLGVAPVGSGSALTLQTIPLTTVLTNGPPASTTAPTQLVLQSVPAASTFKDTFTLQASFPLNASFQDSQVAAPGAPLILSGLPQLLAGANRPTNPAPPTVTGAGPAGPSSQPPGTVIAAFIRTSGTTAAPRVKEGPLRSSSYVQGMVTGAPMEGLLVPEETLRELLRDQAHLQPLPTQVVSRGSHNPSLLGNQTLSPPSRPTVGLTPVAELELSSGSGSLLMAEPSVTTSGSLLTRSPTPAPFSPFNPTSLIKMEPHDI

With CGAACC, the binding signal was 1.24 fold enrichment (6-mer frequency, TF over GST control) with FEV; 1.21 fold enrichment (6-mer frequency, TF over GST control) with ETV5; 1.47 fold enrichment (6-mer frequency, TF over GST control) with HSF1; 1.23 fold enrichment (6-mer frequency, TF over GST control) in the test with SPIC; 1.26 fold enrichment (6-mer frequency, TF over GST control) in the test with ELF4; 1.26 fold enrichment (6-mer frequency, TF over GST control) with ELK4. In addition, the binding signal is 1.2 fold enrichment (6-mer frequency, TF over GST control) in the test with ETV2; 1.24 fold enrichment (6-mer frequency, TF over GST control) in the test with ELF3; 1.02 fold enrichment (6-mer frequency, TF over GST control) in the test with CRX; 1.13 fold enrichment (6-mer frequency, TF over GST control) in the test with ETV1; 1.12 fold enrichment (6-mer frequency, TF over GST control) in the test with ERF; 1.15 fold enrichment (6-mer frequency, TF over GST control) in the test with ETV3L. The binding signal with ETS2 is 1.14 fold enrichment (6-mer frequency, TF over GST control); in the test with SPDEF, 1.23 fold enrichment (6-mer frequency, TF over GST control); with ETV7, 1.11 fold enrichment (6-mer frequency, TF over GST control); with ELF5, 1.09 fold enrichment (6-mer frequency, TF over GST control); with ETV3 it was 1.07 fold enrichment (6-mer frequency, TF over GST control); with ETV6, 1.1 fold enrichment (6-mer frequency, TF over GST control).
